# Screening results from PubChem BioAssay.
# Hits are enriched below; roughly 1.2% of the tested compounds scored in any of these assays.
# GSH bead fluor = compound fluorescence on glutathione beads, profiling panel, artefact control, biophysical, 488/530 nm, flow cytometry; GSH beads flow cytometry, compound fluorescence 488/530 nm; active compounds read high; fluorescence (KMESF) at 10 µM; 190,000 tested, 0.25% active; in the data active = fluorescence above about 89;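 note: glutathione beads carrying GST-tagged Bcl family fusion proteins plus one bare bead set; values are compound well signal with DMSO vehicle wells as background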
# RGS7-Gao = RGS7-Galphao binding modulators, primary screen, biochemical, multiplexed bead flow cytometry | 220,000 tested, 0.35% active | binding response (% of control), % at 10 µM | AID 1439, 2008 | actives lie on both sides; in the data active = binding response below about 49% or above about 150%; inconclusive = no clear call, values can overlap the other calls; inactive = in between;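 note: fluorescent Galphao held in activated GDP-AlF4 state binding bead-coupled RGS7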
# Target sequence (P09471 whole entry, looked up): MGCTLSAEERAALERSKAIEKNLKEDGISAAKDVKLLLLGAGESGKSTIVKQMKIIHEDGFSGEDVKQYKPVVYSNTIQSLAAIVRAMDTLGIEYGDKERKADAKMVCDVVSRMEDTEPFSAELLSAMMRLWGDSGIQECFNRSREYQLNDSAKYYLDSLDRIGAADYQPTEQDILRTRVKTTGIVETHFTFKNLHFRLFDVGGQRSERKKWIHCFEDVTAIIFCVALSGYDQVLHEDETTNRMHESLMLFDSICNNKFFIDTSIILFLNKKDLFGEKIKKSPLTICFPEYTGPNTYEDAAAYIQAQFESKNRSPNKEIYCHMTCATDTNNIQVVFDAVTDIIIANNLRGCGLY
# RGS4-Gao reg = modulators of RGS4 binding to Galphao, primary screen, biochemical, multiplexed bead flow cytometry; actives lie on both sides; binding response (% of control), % at 10 µM; 220,000 tested, 0.33% active; AID 1415, 2008; in the data active = binding response below about 49% or above about 150%; inactive = in between;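 note: fluorescent Galphao activated with aluminum fluoride binding bead-coupled RGS4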
# Avidin fluor = green autofluorescence of compounds with avidin beads – biophysical, 488/530 nm, flow cytometry, artefact control, profiling panel; 220,000 tested, 0.38% active; fluorescence (KMESF) at 10 µM; compound fluorescence 488/530 nm; active compounds read high; AID 1775, 2009; in the data active = fluorescence above about 47
# RGS16-Gao = modulators of RGS16 binding to Galphao, primary screen, biochemical, human proteins, multiplexed bead flow cytometry. bead-based flow cytometry RGS16-Galphao binding, fluorescence; actives lie on both sides. AID 1441, 2008. 220,000 tested, 0.38% active. Regulator of G-protein signaling 16 (Homo sapiens) + Guanine nucleotide-binding protein …. binding response (% of control), % at 10 µM;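 note: Galphao activated by GDP with aluminum fluoride before binding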
# Target sequence (O15492 whole entry, looked up): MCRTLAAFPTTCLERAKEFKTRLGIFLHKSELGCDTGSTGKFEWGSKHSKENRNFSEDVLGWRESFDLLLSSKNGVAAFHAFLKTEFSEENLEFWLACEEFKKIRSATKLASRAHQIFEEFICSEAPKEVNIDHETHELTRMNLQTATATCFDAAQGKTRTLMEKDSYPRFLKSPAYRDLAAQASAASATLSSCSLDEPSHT
# Target sequence (P09471 whole entry, looked up): as the sequence (P09471 whole entry, looked up) above
# RGS8-Gao = RGS8-Galphao binding modulators, primary screen, biochemical, multiplexed bead flow cytometry; Guanine nucleotide-binding protein G(o) subunit alpha (Homo sapiens), P09471; actives lie on both sides; response (percent of control binding), % at 10 µM; 220,000 tested, 0.34% active; AID 1423, 2008; in the data active = response below about 60% or above about 140%; inactive = in between;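 note: Galphao activated as the GDP aluminium fluoride complex binding bead-coupled RGS8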
# RGS4-Gao HTS = modulators of RGS–Galpha-o binding, primary screen, biochemical, multiplexed beads, flow cytometry, RGS4/7/8/16/19; shares compounds with RGS16-Gao; multiplexed bead flow cytometry; RGS4–Galpha-o binding response, % at 10 µM; 1,600 tested, 99% active; AID 1504, 2009;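 note: fluorescently labeled Galpha-o bound to GDP with aluminium fluoride binding biotinylated RGS beads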
# Avidin counter = disruption of biotin probe capture by avidin, counter-screen for RGS protein interaction modulators, biochemical, flow cytometry, bead-based | shares compounds with RGS16-Gao | streptavidin beads, fluorescein-biotin binding | inhibition, % at 10 µM | 1,700 tested, under 10 active;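 active = inhibition above 50%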;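 note: median green fluorescence of gated singlet beads compared with DMSO control wells; 0% = DMSO wells and 100% = complete loss of bead fluorescence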
# RGS8-Gao confirm = RGS8-Galphao binding modulators, confirmation, biochemical, multiplexed bead flow cytometry, single concentration | binding response (% of control), % at 10 µM | shares compounds with RGS16-Gao | bead-based flow cytometry RGS8-Galphao binding, fluorescence; actives lie on both sides | 1,700 tested, 3% active; in the data active = binding response below about 72% or above about 130%; inactive = in between;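 note: Galphao activated as GDP AlF4 complex before binding bead RGS8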
# RGS7-Gao confirm = RGS7-Galphao binding modulators, confirmation, biochemical, multiplexed bead flow cytometry, single concentration; shares compounds with RGS16-Gao; bead-based flow cytometry RGS7-Galphao binding; actives lie on both sides; response (percent of control binding), % at 10 µM; 1,700 tested, 7.8% active; in the data active = response below about 75% or above about 130%; inactive = in between;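 note: fluorescent Galphao activated with GDP and aluminum fluoride binding bead-coupled RGS7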
# RGS16-Gao single = modulators of RGS16-Galphao protein binding, confirmation, biochemical, single concentration, multiplexed bead flow cytometry; AID 1838, 2009; shares compounds with RGS16-Gao; 1,700 tested, 4% active; response (% of control binding), % at 10 µM; bead-based flow cytometry; actives lie on both sides; in the data active = response below about 74% or above about 130%; inactive = in between;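 note: Galphao activated as the GDP aluminium fluoride complex binding bead-coupled RGS16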
# RGS4-Gao confirm = modulators of RGS4-Galphao protein binding, confirmation, biochemical, single concentration, multiplexed bead flow cytometry. shares compounds with RGS16-Gao. actives lie on both sides. binding response (% of control), % at 10 µM. 1,700 tested, 4% active. AID 1840, 2009; in the data active = binding response below about 74% or above about 130%; inactive = in between
# RGS19-Gao single = regulators of RGS19-Galphao binding, confirmation, biochemical, single point, multiplexed bead flow cytometry | shares compounds with RGS16-Gao | bead-based flow cytometry RGS19-Galphao binding; actives lie on both sides | response (percent of control binding), % at 10 µM | 1,700 tested, 5% active; in the data active = response below about 50% or above about 160%; inactive = in between;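 note: 100% = no compound control and 0% = blank background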
# An asterisk follows results filed as active; i = inactive; ? = inconclusive; / = not tested or not shown; [ ] = another dose, or the depositor's remark. Unless noted, the rule behind the calls is not given here.
SMILES,GSH bead fluor,RGS7-Gao,RGS4-Gao reg,Avidin fluor,RGS16-Gao,RGS8-Gao,Avidin counter,RGS8-Gao confirm,RGS7-Gao confirm,RGS16-Gao single,RGS4-Gao confirm,RGS19-Gao single,others
CC(=O)c1cccc(NC(=O)NCCc2c[nH]c3ccccc23)c1,/,?,88.7,7,88.4,95.6,/,/,/,/,/,/,
O=C1C(=O)c2ccc(-c3ccccc3)cc2-c2ccccc21,38,112.5,116.4,5,258.8*[activator],134.3,-0.7,93.8,96.1,92.1,94.4,62.0,RGS4-Gao HTS=116.4*
O=C1Nc2ccc(Cl)cc2[C@@](C#CC2CC2)(C(F)(F)F)O1,66,100.8,99.0,7,97.7,99.2,/,/,/,/,/,/,
CCCCC(=O)Nc1cccc(C(C)O)c1 (configuration not stated),9,102.5,103.5,22,101.6,103.2,/,/,/,/,/,/,
C#CCCCCCCC#CCN(C)C,22,94.6,96.6,13,100.6,100.5,/,/,/,/,/,/,
O=C(NCCCN1CCCC1)c1cccc(N2CCCC2=O)c1,25,7.6*,17.8*,1,0.8,10.2*,-1.3,100.3,105.0,100.4,106.6,97.8,
COc1ccc(CNC(=O)C/C(C)=N/NC(=O)COc2ccc(Br)cc2)cc1,20,104.1,105.5,9,108.0,109.2,/,/,/,/,/,/,
CC(=O)N/C(N)=N/c1nc2cc([N+](=O)[O-])ccc2o1,/,?,97.4,5,97.7,75.8,-1.2,93.2,88.5,93.2,94.9,100.0,
COc1c(C(=O)NNC(=O)c2ccccc2)csc1Br,/,?,102.6,3,101.9,103.0,/,/,/,/,/,/,
O=C(CSc1nnnn1C1CCCC1)Nc1ccc(F)cc1,37,129.1,109.4,89*,108.0,107.3,/,/,/,/,/,/,
COc1ccc(NC(=O)Cn2c(NCC(C)O)nc3ccccc32)cc1Cl (configuration not stated),27,113.9,109.9,11,111.4,107.3,/,/,/,/,/,/,
Cc1cccc(OCC(=O)N2CCOCC2)c1,11,270.8*[activator],159.6*[activator],277*,123.4,96.6,-0.4,100.7,95.3,102.6,101.2,101.3,
CC(C)(C)NC(=O)COC(=O)CCC(=O)c1cccs1,15,?,98.2,8,97.6,96.7,/,/,/,/,/,/,
C/C(CCC(C)C)=N\NC(=S)NCc1ccccc1,14,?,100.6,10,99.4,100.0,/,/,/,/,/,/,
O=C(N/N=C/c1ccccc1[N+](=O)[O-])c1cnccn1,/,?,106.9,7,103.6,101.0,/,/,/,/,/,/,
Cc1cc(/C=C2\SC(=S)N(C)C2=O)c(C)n1-c1cccc(O)c1,/,?,96.2,6,98.8,102.5,/,/,/,/,/,/,
CCN(CC)c1ccc(NC(=O)c2cccc(F)c2)c(C)c1,25,40.3*,44.7*,3,35.5,53.1*,i,103.0,99.4,101.9,100.8,109.3,
COc1ccccc1S(=O)(=O)CC(O)COc1ccc(C#N)cc1 (configuration not stated),12,100.5,100.2,22,99.3,101.2,/,/,/,/,/,/,
N#CC1=C(N)OC2=C(CC/C2=C\c2ccccc2Cl)C1c1ccccc1Cl (configuration not stated),10,100.6,103.6,11,102.8,99.8,/,/,/,/,/,/,
C=C(C)CCC1(C)NC(=O)N(c2ccccc2)N1 (configuration not stated),/,?,41.3*,1,52.0,78.8,-0.5,96.9,95.3,96.3,96.1,93.3,
C/C(Cc1ccccc1)=N\NC(=O)CNC(=O)c1ccc(C(C)(C)C)cc1,9,103.9,102.2,6,101.4,102.0,/,/,/,/,/,/,
O=C(Nc1ccc(C2=NCCN2)cc1)c1ccc(C(=O)Nc2ccc(C3=NCCN3)cc2)c(Cl)c1,/,?,198.5*[activator],9,119.4,142.8*[activator],-0.5,105.7,104.8,98.3,105.5,135.3,
Cc1ccc(OCC(=O)N/N=C/C=C/c2ccco2)cc1C,17,64.8,67.3,6,3.6*,59.8*,0.0,93.1,94.7,99.0,99.3,80.1,RGS4-Gao HTS=67.3*
Cc1[nH]c2ccccc2c1/C=N/NC(=O)CNC(=O)c1cccs1,/,?,89.1,9,105.5,97.7,/,/,/,/,/,/,
O=C(O)CCCN1C(=O)/C(=C/c2ccncc2)SC1=S,/,?,151.3*[activator],40,136.9,104.4,-0.8,99.1,97.7,98.6,98.9,100.7,
S=c1[nH]nc(-c2cc(-c3ccccc3)n[nH]2)n1/N=C/c1ccc(Br)s1,/,?,97.3,7,100.1,101.5,/,/,/,/,/,/,
